Assay results from ChEMBL document CHEMBL2218924, “A broad activity screen in support of a chemogenomic map for kinase signalling research and drug discovery” (Biochem J, 2013).

Tests used:
[1] = biological target: Serine/threonine-protein kinase WNK2 (Homo sapiens) (UniProt Q9Y3S1); conditions: at 10 µM
[2] = biological target: Serine/threonine-protein kinase WNK3 (Homo sapiens) (UniProt Q9BYP7); conditions: at 1 µM
[3] = biological target: Serine/threonine-protein kinase WNK3 (Homo sapiens) (UniProt Q9BYP7); conditions: at 10 µM
[4] = biological target: T1, Tyrosine-protein kinase ZAP-70 (Homo sapiens) (UniProt P43403); conditions: at 1 µM
T1 sequence (whole entry): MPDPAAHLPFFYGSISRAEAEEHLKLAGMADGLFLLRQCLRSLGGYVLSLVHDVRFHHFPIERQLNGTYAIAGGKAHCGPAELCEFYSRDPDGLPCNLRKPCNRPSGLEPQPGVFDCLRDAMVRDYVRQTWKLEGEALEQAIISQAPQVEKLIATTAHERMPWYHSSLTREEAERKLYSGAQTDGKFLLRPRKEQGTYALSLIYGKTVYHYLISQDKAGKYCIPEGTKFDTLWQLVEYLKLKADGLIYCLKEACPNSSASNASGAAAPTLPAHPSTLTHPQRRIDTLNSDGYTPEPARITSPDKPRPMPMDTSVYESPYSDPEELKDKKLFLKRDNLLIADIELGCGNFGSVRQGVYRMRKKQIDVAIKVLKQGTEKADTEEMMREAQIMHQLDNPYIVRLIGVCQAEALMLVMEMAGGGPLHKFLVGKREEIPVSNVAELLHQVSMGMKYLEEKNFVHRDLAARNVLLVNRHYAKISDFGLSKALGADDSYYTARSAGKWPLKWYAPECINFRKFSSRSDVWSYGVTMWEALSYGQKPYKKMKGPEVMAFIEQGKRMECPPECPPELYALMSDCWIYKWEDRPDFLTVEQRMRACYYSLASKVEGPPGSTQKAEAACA

[5] = biological target: RAF proto-oncogene serine/threonine-protein kinase (Homo sapiens) (UniProt P04049); conditions: at 1 µM
RAF proto-oncogene serine/threonine-protein kinase (Homo sapiens), sequence (P04049 whole entry): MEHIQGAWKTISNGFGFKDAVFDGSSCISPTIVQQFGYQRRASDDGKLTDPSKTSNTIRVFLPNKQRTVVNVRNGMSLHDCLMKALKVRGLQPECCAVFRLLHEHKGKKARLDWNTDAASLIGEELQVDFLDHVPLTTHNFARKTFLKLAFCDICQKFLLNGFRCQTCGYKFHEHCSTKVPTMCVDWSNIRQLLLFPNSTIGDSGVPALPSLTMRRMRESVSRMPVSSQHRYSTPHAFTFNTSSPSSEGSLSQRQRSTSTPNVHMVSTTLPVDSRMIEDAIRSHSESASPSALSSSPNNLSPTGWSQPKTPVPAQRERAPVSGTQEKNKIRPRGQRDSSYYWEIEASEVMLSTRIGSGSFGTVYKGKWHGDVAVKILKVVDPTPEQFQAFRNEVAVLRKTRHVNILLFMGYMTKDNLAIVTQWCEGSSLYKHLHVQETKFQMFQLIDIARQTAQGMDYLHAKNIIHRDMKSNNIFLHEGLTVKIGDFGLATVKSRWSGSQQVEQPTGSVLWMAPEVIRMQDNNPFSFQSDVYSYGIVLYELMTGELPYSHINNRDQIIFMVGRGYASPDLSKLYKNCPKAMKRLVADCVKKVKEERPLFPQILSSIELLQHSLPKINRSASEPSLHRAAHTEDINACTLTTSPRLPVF

[6] = biological target: RAF proto-oncogene serine/threonine-protein kinase (Homo sapiens) (UniProt P04049); conditions: at 10 µM
[7] = biological target: Tyrosine-protein kinase Yes (Homo sapiens) (UniProt P07947); conditions: at 1 µM
Tyrosine-protein kinase Yes (Homo sapiens), sequence (P07947 2-543 limits assumed): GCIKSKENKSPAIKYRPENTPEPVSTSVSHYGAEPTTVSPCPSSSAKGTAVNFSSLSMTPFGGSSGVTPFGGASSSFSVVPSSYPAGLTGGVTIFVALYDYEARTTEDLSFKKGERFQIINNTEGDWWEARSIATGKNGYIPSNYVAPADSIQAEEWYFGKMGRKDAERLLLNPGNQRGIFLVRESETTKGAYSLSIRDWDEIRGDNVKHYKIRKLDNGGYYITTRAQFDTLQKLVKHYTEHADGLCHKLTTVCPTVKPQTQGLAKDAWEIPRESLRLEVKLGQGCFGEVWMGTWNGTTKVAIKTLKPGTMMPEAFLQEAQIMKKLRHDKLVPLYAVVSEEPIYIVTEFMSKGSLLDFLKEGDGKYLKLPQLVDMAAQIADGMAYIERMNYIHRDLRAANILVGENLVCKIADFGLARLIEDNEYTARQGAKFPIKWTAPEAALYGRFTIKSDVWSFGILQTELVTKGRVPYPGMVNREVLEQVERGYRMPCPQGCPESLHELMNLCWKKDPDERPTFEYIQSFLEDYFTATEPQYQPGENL

[8] = biological target: Tyrosine-protein kinase Yes (Homo sapiens) (UniProt P07947); conditions: at 10 µM
[9] = biological target: Death-associated protein kinase 3 (Homo sapiens) (UniProt O43293); conditions: at 1 µM
Death-associated protein kinase 3 (Homo sapiens), sequence (O43293 whole entry, looked up): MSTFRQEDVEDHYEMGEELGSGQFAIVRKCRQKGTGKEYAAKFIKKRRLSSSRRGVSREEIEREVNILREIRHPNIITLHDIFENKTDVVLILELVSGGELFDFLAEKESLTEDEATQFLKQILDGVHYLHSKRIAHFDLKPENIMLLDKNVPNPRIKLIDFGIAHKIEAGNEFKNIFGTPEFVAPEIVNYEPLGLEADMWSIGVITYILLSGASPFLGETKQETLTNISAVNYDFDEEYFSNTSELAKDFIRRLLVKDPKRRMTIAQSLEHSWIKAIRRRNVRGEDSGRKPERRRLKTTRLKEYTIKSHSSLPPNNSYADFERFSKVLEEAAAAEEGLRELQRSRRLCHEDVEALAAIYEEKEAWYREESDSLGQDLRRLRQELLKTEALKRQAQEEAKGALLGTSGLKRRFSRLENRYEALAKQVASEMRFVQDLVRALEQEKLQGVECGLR

[10] = biological target: Death-associated protein kinase 3 (Homo sapiens) (UniProt O43293); conditions: at 10 µM

Serine/threonine-protein kinase WNK2 (Homo sapiens), sequence (Q9Y3S1 whole entry): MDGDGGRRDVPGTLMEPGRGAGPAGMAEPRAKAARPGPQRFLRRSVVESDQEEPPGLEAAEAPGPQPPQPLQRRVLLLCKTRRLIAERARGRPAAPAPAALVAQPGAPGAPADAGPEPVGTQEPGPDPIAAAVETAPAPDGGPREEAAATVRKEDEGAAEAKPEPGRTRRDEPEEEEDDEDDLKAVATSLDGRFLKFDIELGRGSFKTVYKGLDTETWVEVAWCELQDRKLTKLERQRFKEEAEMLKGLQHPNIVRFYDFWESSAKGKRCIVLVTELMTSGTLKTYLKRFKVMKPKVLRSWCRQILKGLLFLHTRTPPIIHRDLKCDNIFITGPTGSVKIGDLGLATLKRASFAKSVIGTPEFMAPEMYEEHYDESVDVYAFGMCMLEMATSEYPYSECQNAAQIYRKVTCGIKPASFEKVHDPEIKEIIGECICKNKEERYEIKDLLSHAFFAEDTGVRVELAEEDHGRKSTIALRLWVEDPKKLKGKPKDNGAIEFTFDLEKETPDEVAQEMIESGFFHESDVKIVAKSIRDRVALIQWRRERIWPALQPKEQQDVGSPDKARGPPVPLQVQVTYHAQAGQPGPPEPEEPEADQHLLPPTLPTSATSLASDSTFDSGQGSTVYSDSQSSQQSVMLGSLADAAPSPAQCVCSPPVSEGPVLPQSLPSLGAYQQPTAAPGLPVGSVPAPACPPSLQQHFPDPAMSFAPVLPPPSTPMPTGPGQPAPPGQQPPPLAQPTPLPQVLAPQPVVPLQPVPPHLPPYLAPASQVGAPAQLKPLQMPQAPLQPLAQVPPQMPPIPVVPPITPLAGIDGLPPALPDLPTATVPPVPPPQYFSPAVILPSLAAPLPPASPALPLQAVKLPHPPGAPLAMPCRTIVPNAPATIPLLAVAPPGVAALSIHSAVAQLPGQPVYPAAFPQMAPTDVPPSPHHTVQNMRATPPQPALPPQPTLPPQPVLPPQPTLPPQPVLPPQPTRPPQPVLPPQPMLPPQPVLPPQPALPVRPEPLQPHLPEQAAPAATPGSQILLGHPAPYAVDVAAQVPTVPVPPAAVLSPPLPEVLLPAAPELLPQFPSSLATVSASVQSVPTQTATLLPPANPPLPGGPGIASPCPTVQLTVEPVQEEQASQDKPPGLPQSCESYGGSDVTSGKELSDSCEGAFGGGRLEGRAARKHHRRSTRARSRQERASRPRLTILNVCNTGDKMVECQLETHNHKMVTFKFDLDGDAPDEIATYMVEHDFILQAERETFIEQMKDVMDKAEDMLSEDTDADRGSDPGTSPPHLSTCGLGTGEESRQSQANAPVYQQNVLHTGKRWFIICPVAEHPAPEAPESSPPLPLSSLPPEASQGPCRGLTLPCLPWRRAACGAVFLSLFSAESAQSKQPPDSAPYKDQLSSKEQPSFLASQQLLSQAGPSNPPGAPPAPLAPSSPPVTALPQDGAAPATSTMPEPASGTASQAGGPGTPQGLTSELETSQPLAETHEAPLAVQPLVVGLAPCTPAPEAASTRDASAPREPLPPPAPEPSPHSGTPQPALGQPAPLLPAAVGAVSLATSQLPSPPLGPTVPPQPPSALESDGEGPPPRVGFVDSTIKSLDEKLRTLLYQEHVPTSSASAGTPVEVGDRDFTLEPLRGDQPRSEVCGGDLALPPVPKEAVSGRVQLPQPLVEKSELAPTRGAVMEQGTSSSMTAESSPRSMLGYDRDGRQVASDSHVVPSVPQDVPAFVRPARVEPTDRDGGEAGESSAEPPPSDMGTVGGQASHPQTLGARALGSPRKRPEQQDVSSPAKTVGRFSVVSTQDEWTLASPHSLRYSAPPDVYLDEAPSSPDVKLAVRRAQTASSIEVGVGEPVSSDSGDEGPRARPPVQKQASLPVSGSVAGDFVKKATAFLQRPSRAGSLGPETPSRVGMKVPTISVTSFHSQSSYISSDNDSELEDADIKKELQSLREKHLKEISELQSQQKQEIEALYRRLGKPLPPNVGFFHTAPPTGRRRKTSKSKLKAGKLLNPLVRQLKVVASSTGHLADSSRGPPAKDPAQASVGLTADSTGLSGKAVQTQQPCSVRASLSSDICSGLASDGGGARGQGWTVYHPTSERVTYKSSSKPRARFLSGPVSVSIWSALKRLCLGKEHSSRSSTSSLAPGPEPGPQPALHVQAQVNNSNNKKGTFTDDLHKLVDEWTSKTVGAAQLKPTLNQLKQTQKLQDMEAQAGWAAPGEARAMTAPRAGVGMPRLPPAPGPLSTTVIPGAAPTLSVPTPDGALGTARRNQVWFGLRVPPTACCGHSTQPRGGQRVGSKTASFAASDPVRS

SMILES | residual activity [1] [%] | residual activity [2] | residual activity [3] [%] | residual activity [4] [%] | residual activity [5] [%] | residual activity [6] [%] | residual activity [7] [%] | residual activity [8] [%] | residual activity [9] [%] | residual activity [10] [%]
NC(=O)c1ccc(-c2nc(-c3ccc4c(c3)OCCO4)c(-c3ccccn3)[nH]2)cc1 | 96 | 123% (inactive) | 98 | 88 | 85 | 55 |  |  |  | 
Nc1ncnc2c1c(-c1ccc(Oc3ccccc3)cc1)cn2C1CCCC1 | 42 | 91% (inactive) | 52 | 102 | 44 | 18 | 0 | 0 | 103 | 112
CN(C)S(=O)(=O)c1ccc2c(c1)/C(=C/c1cc3c([nH]1)CCCC3)C(=O)N2 | 89 | 100% (inactive) | 89 | 114 | 91 | 91 | 12 | 6 | 94 | 100
O=c1cc(N2CCNCC2)oc2c(-c3ccccc3)cccc12 | 80 | 133% (inactive) | 98 | 103 | 88 | 87 |  | 91 |  | 99
N#Cc1c(NC(=O)c2cccc3ccccc23)sc2c1CCCC2 | 95 |  | 84 |  | 91 | 78 | 129 |  |  | 
O=C1Cc2c([nH]c3ccc(Br)cc23)-c2ccccc2N1 | 67 | 88% (inactive) | 70 |  | 75 | 69 | 42 | 9 |  | 
O=C1Cc2c([nH]c3ccc([N+](=O)[O-])cc23)-c2ccccc2N1 |  |  |  | 125 |  |  | 56 | 20 |  | 
O=C(Nc1ccc(Cl)cc1)c1ccccc1NCc1ccncc1 |  |  |  |  | 41 | 9 | 117 | 75 |  | 
COc1ccc(-c2cnc3c(-c4ccsc4)cnn3c2)cc1 |  |  |  | 122 | 86 | 97 |  |  |  | 
NCCNc1ncc(C(N)=O)c(Nc2cccc(C(F)(F)F)c2)n1 | 80 |  |  |  |  |  | 64 | 3 |  | 
O=C(Nc1nc2ccccc2n1CCN1CCOCC1)c1cccc([N+](=O)[O-])c1 | 76 |  |  |  |  |  |  |  | 83 | 55
CCCCc1c(-c2ccc(O)cc2)[nH]c2nccnc12 |  |  |  |  | 84 | 71 | 56 | 51 |  | 99
O=S(=O)(NCCNC/C=C/c1ccc(Br)cc1)c1cccc2cnccc12 |  |  |  |  |  |  | 116 |  |  | 
CCCCc1c(-c2ccc(OC)cc2)[nH]c2nccnc12 |  |  |  | 111 |  |  | 51 | 69 |  | 
Cc1cc(C)c(/C=C2\C(=O)Nc3ccccc32)[nH]1 | 82 |  |  |  |  | 103 |  |  |  | 
COc1ccc(CNC(=O)Nc2ncc([N+](=O)[O-])s2)cc1 | 70 |  |  | 100 | 78 | 72 | 10 | 13 |  | 
O=C1NC(=O)C(c2cn(CCCn3ccnc3)c3ccccc23)=C1Nc1ccccc1 |  |  |  | 101 | 78 | 71 |  |  |  | 
O=C(NC(NC(=S)Nc1ccc(F)c([N+](=O)[O-])c1)C(Cl)(Cl)Cl)C(c1ccccc1)c1ccccc1 (configuration not stated) | 95 |  |  | 126 | 92 |  |  | 100 | 96 | 100
O=c1cc(N2CCOCC2)oc2c(-c3ccccc3)cccc12 | 75 |  |  |  | 68 | 69 |  |  |  | 

SMILES | residual activity [1] [%] | residual activity [2] | residual activity [3] [%] | residual activity [4] [%] | residual activity [5] [%] | residual activity [6] [%] | residual activity [7] [%] | residual activity [8] [%] | residual activity [9] [%] | residual activity [10] [%]
Nc1ncnc2[nH]nc(Nc3ccc(F)cc3)c12 |  | 101% (inactive) |  | 99 | 56 | 16 | 93 | 21 | 116 | 107
Fc1ccc(-c2nc3n(c2-c2ccncc2)CCS3)cc1 | 97 |  |  | 127 | 64 | 28 | 131 | 91 |  | 
Nc1n[nH]c2nc3ccccc3nc12 | 94 |  |  |  | 93 | 69 |  |  | 99 | 94
O=C1Nc2ccccc2/C1=C\c1c(Cl)[nH]c2ccccc12 | 61 |  | 64 |  | 85 | 41 |  |  |  | 
CC(C)c1nn(-c2c(Cl)cccc2Cl)c2nc(Cc3ccc(OCCO)cc3)[nH]c(=O)c12 | 93 |  | 97 | 104 | 79 | 76 |  | 93 |  | 129
CCN(CC)CCNC(=O)c1c(C)[nH]c(/C=C2\C(=O)Nc3ccc(Cl)cc32)c1C |  |  | 63 | 116 |  |  | 2 | -1 | 44 | 17
COc1ccc(Cl)cc1NC(=O)Nc1cc(C)nc2ccccc12 |  | 94% (inactive) | 78 |  | 79 |  |  |  | 88 | 87
O=c1c(-c2ccc(F)cc2)c(-c2ccncc2)[nH]n1-c1ccc(Cl)cc1 |  |  | 102 | 127 | 33 | 6 |  |  | 101 | 
COc1cc2ncnc(Nc3cccc(Cl)c3)c2cc1OC |  |  |  | 103 |  | 72 | 30 | 3 | 89 | 101
CN([C@@H](Cc1ccc(OS(=O)(=O)c2cccc3cnccc23)cc1)C(=O)N1CCN(c2ccccc2)CC1)S(=O)(=O)c1cccc2cnccc12 |  | 100% (inactive) | 99 |  |  |  |  |  |  | 
O=C1Nc2ccc(Cl)cc2/C1=C/c1cc(Cl)c(O)c(Cl)c1 |  | 100% (inactive) | 80 | 96 | 2 | -2 | 96 | 54 | 77 | 78
N#C/C(=C\c1ccc(O)c(O)c1)C(=O)NCc1ccccc1 |  |  |  |  | 82 |  | 104 | 73 | 89 | 
Nc1nccc(-c2c(-c3ccc(F)cc3)ncn2C2CCNCC2)n1 |  |  | 77 | 130 | 64 | 21 | 78 | 11 |  | 
O=C1NC(=O)C(c2cn(CCCO)c3ncccc23)=C1c1cnccn1 |  | 99% (inactive) | 90 |  | 91 | 78 |  |  | 95 | 83
CC(C)N(CCC(=O)c1ccc2ccccc2c1)Cc1ccccc1 | 86 |  |  |  | 75 | 81 |  |  | 85 | 88
CCN1/C(=C/C(C)=O)Sc2ccc(OC)cc21 | 70 |  |  |  | 81 | 77 |  |  |  | 
CCOc1nc(NC(=O)Cc2cc(OC)ccc2OC)cc(N)c1C#N |  |  | 73 |  | 74 | 80 |  |  |  | 
CSc1nc(-c2ccc(F)cc2)c(-c2ccnc(NC(C)c3ccccc3)c2)[nH]1 (configuration not stated) |  | 96% (inactive) | 94 |  | 89 | 65 | 99 | 63 | 84 | 
O=C1NC(=O)C(c2c[nH]c3ccccc23)=C1c1c[nH]c2ccccc12 | 82 |  |  |  |  | 57 | 100 | 36 |  | 
